An excerpt weighted towards active compounds, which were near 10% of everything screened.
HP1b chromo inh – blocks HP1-beta chromodomain binding to methylated histone tails; P83916; AlphaScreen HP1-beta / biotin-H3K9me3 peptide binding; Potency, µM (doses to about 114 µM), usual class: inhibitors; hit rate 0.56% among 390,000; also: nearly all actives have a fitted effect of over 70% in size
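HP1-beta protein (50 nM final) preincubated 30 min at room temperature with biotinylated H3(1-18)K9me3 peptide (50 nM) in PBS pH 7.4, 0.01% Tween-20, then compound added for 30 min. AlphaScreen streptavidin donor/nickel chelate acceptor beads (10 ug/mL final), 30 min dark, luminescence read.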
G9a block – blocks human histone lysine methyltransferase G9a; Q96KQ7; G9a H3K9 monomethylation, AlphaScreen, 2 h; Potency, µM (top dose mostly 102 µM), most hits filed as inhibitors; hit rate 8.8% among 350,000; also: nearly all actives have a fitted effect of over 75% in size
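Readings reflect AlphaScreen signal from monomethyl-H3K9 antibody detection. HMT at 20 nM; substrate b-H3K9 500 nM; cofactor SAM 20 uM; 2 h RT reaction; compounds tested as titrations in qHTS with 15 min preincubation.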
JMJD2A Tudor inh – inhibitors of human JMJD2A Tudor domain. Potency, µM (titrated, usually from 114 µM), usual class: inhibitors. O75164. AID 504339. hit rate 4.4% among 390,000. AlphaScreen JMJD2A-Tudor / H3K4me3 peptide binding; also: nearly all actives have a fitted effect of over 50% in size
BAZ2B inh – BAZ2B (human) inhibition; Q9UIF8; AlphaScreen BAZ2B-H3K14Ac peptide displacement; Potency, µM (top dose mostly 114 µM), usual class: inhibitors; hit rate 4.4% among 360,000; AID 504333; also: nearly all actives have a fitted effect of over 60% in size
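Complex of BAZ2B and biotin-H3K14Ac (50 nM apiece) forms over 30 min at RT, then faces library compounds up to 110 uM for another 30 min; AlphaScreen beads added, 20 min dark incubation, luminescence read.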
GLS inhibitor – glutaminase GLS (human) inhibition. O94925. GLS enzymatic activity, qHTS titration. Potency, µM (titrated, usually from 45.5 µM), usual class: inhibitors. hit rate 0.21% among 410,000. AID 624170
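Coupled fluorescence readout: glutamate oxidase/HRP/Amplex Red detect glutamate formed by hKGA from L-glutamine (1 mM solution added). Buffer 45 mM KH2PO4 pH 8.2, 0.02% Tween-20; reads at t0 and 30 min RT.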
Hits are given with their value; n = inactive; u = inconclusive; x = not tested or not shown; ! = a repeat was not active; [ ] = dose if it differs, or a comment. Calls follow the shape of the dose curve; as a rule, active = well fitted curve in the direction sought with a large enough effect; inconclusive = small, poorly fitted or top-dose-only effect, or another doubt; inactive = no such curve, though single readings can be large; an effect the other way counts as inactive or inconclusive.

SMILES | HP1b chromo inh | G9a block | JMJD2A Tudor inh | BAZ2B inh | GLS inhibitor
O=C(CSCc1cccc(F)c1)NCc1ccccc1 | n | n | n | n | n
CCOC(=O)c1sc(NC(=O)c2cccnc2)c(C#N)c1C | n | 11µM | n | n | n
COc1ccc(Cl)cc1NC(=O)CSc1nnc(C2CC2)n1N | n | 79µM | n | n | n
CC(=O)N/C(=C/c1ccc2c(c1)OCO2)C(=O)NC(Cc1ccccc1)C(=O)O (stereo not given) | n | x | n | x | n
Cc1ccc(OCCn2ccnc2)c(C)c1 | n | 71µM | n | n | n
Cc1[nH]c(=O)[nH]c(=O)c1NC(=O)c1sc2nc3c(C)cccc3cc2c1N | n | 10µM | n | n | n
CC(NC(=O)c1ccc(S(=O)(=O)NCc2ccco2)cc1)c1ccc(F)cc1 (stereo not given) | n | n | n | n | n
Cc1ccc(/C=N/n2c(-c3ccccc3)n[nH]c2=S)cc1 | n | 1.1µM | 79µM | n | u
COC(=O)Cn1c(=NC(=O)c2sc3ccccc3c2Cl)sc2cc(S(N)(=O)=O)ccc21 | n | n | n | n | n
Cc1ccc(N(CCC#N)C(=O)COC(=O)C2=COCCO2)cc1 | n | 40µM | n | n | n
Cc1nn(-c2cccc(C(F)(F)F)c2)c(Cl)c1/C=N/Nc1cccc(C(=O)O)c1 | n | u | u | u | n
Cc1cc(OC(=O)C(C)(C)C)c([N+](=O)[O-])c(=O)[nH]1 | n | 1.4µM | n | n | n
CO[C@@]1(NC(=O)Cc2cccs2)C(=O)N2C(C(=O)O)=C(COC(N)=O)CS[C@@H]21 | n | u | 56.2µM | 50.1µM | 11.2µM!
CCOc1ccc(=O)n(-c2ccccc2)n1 | n | n | n[11.4 µM] | n | n
Cc1c(-c2ccccc2)[n+](=O)c(-c2ccc(Br)cc2)c(C)n1[O-] | n | x | n | n | n
CC1CN(c2ccc([N+](=O)[O-])cn2)CC(C)O1 (stereo not given) | n | n | n | n | n
Cc1ccccc1Cn1c(CN2CCC(C(=O)NCc3ccc(Cl)cc3)CC2)cc2ccccc21 | n | n | n | n | n
CCOC(=O)Cc1csc(NC(=O)Cc2cccs2)n1 | n | n | 44.7µM | 50.1µM | x
O=C(NCCNCc1ccc(F)cc1)c1ccco1 | u | 7.9µM | 3.5µM | 50µM | n
CCN1/C(=C2\C(=O)N(C)C(=S)N2c2ccccc2)C=Cc2ccccc21 | u | n | n | 40µM | u
Cc1cccn2cc(CNS(=O)(=O)c3ccc4ccccc4c3)nc12 | n | x | n | u | n
O=C(NCc1ccccc1)Nc1cccn(Cc2ccccc2)c1=O | n | n | n | n | n
CN1C=CC=C/C1=C1\SC(=S)N(c2ccccc2)C1=O | n | 18µM | n | u | n
COc1ccc(C2Nc3ccccc3C(=O)N2Cc2ccco2)cc1COc1ccc(F)cc1 (stereo not given) | n | n | n | n | n
COC(=O)CCN(C)CCC(=O)OC | n | n[2.33 µM] | 50µM | n | n
SMILES | HP1b chromo inh | G9a block | JMJD2A Tudor inh | BAZ2B inh | GLS inhibitor
O=C(c1ccc(F)cc1Cl)N1CCN(CCc2ccccc2)CC1 | n | x | n | n | n
O=C(Nc1cc(Sc2ccccn2)cc([N+](=O)[O-])c1)c1cccc(Cl)c1 | n | n | u | u | n
CC(C)OC(=O)CSc1nc(-c2ccc(F)cc2)nc2ccc(F)cc12 | n | n | n | n | n
CC1CCN(S(=O)(=O)c2ccc(NC(=O)CN3CCCCCC3)cc2)CC1 | n | u | n | n | n
Oc1ccc2ccccc2c1CN1CCN(c2ccccc2)CC1 | n | u | n | n | n
O=C(CSc1nc2c(cnn2-c2ccc(F)cc2)c(=O)[nH]1)N1CCOCC1 | n | 79µM | n | n | n
C=CCOc1cccc(C(=O)N2CCCC(CCC(=O)NCc3ccccc3F)C2)c1 (stereo not given) | n | x | n | n | n
O=[N+]([O-])c1ccc(N=Nc2ccc(O)cc2O)cc1 | n | 40µM | n | 32µM | n
CC(C)C[C@H](NC(=O)c1nc[nH]c1C(=O)NC(c1ccccc1)c1ccccc1)C(=O)OC(C)(C)C | n | n[12.7 µM] | u | n | n
COc1ccc(N2C(=O)CC(N(CCc3ccc(S(N)(=O)=O)cc3)C(=S)Nc3ccccc3)C2=O)cc1 (stereo not given) | n | u | n[11.4 µM] | n | n
Cc1ccccc1C(=O)NNC(=O)/C=C\C(=O)O | n | 4.5µM | 50µM | n | n
